Inconclusive results are not listed. Values without a mark were called inactive. Calls of active or inactive are those of the source. Calls follow the shape of the dose curve; as a rule, active = well fitted curve in the direction sought with a large enough effect; inconclusive = small, poorly fitted or top-dose-only effect, or another doubt; inactive = no such curve, though single readings can be large; an effect the other way counts as inactive or inconclusive.
Experiments:
[1] = BET inhibitor-based combinations targeting novel dependencies in MECOM-rearranged (r) AML: SET-2 cell line (AID 2202231); conditions: SET-2 AML cells viability, CellTiter-Glo luminescence, 48 h; viability: hits give low values, concentration not given here; also: nearly all actives have a fitted effect of over 35% in size;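 as to viability: plate controls were DMSO treated cells for no effect and wells without cells for full effect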
In short: (§1)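 A 48 hr incubation preceded viability reading by CellTiter-Glo, with 15 min room-temperature development. Dose series had 11 points; normalization used DMSO and empty wells; AUC was computed and mean-centered per line as Z-AUC.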

[2] = BET inhibitor-based combinations targeting novel dependencies in MECOM-rearranged (r) AML: HNT-34 cell line (AID 2202234); conditions: HNT-34 AML viability, CellTiter-Glo luminescence, 48 h; series mostly up to 46 µM; also: nearly all actives have a fitted effect of over 35% in size
In short: (§2)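 Each compound is tested in an 11-point concentration series against 500 seeded cells/well for 48 hr. The luminescent viability signal is normalized to DMSO and blank wells, then reduced to AUC and a cell-line-centred Z-AUC.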

[3] = BET inhibitor-based combinations targeting novel dependencies in MECOM-rearranged (r) AML: AML-194 cell line (AID 2202237; also: nearly all actives have a fitted effect of over 40% in size); conditions: AML-194 (MECOM-r AML) viability, CellTiter-Glo, 48 h; series mostly up to 46 µM
In short: as §1

[4] = BET inhibitor-based combinations targeting novel dependencies in MECOM-rearranged (r) AML: AML-191 cell line (AID 2202236; also: nearly all actives have a fitted effect of over 35% in size); conditions: AML-191 viability, CellTiter-Glo luminescence, 48 h; series mostly up to 46 µM
In short: as §1

[5] = BET inhibitor-based combinations targeting novel dependencies in MECOM-rearranged (r) AML: UCSD-AML1 cell line (AID 2202235); conditions: UCSD-AML1 AML cells viability, CellTiter-Glo, 48 h; series mostly up to 46 µM; also: nearly all actives have a fitted effect of over 40% in size
In short: as §2

[6] = BET inhibitor-based combinations targeting novel dependencies in MECOM-rearranged (r) AML: OCI-AML3 cell line (AID 2202232); conditions: CellTiter-Glo luminescence, 48 h; Potency: OCI-AML3 viability; series mostly up to 46 µM; also: nearly all actives have a fitted effect of over 35% in size
In short: as §1

[7] = BET inhibitor-based combinations targeting novel dependencies in MECOM-rearranged (r) AML: MV-4-11 cell line (AID 2202233); conditions: MV-4-11 AML viability, CellTiter-Glo luminescence, 48 h; series mostly up to 46 µM; also: nearly all actives have a fitted effect of over 45% in size
In short: as §2
Potency is read from the fitted curve at half-maximal effect.

CCOc1ccc(Cc2cc([C@@H]3O[C@H](CO)[C@@H](O)[C@H](O)[C@H]3O)ccc2Cl)cc1
viability [1]: 95% | Potency [2]: inactive | Potency [3]: inactive

Nc1nc(OC(c2ccc(-c3cccc(F)c3)cc2)C(F)(F)F)cc(-c2ccc(C[C@H](N)C(=O)O)cc2)n1 (stereo not given in full)
viability [1]: 120% | Potency [4]: inactive | Potency [3]: inactive

CC(C)(C)S(=O)(=O)c1ccc2nccc(Nc3n[nH]c4ccc(F)cc34)c2c1
viability [1]: 104% | Potency [5]: 0.0012 µM (active) | Potency [4]: 10.5 µM (active) | Potency [3]: inactive

[2H]C([2H])([2H])C(O)([C@@H](C)/C=C/[C@@H](C)[C@H]1CC[C@H]2/C(=C/C=C3C[C@@H](O)C[C@H](O)C3)CCC[C@]12C)C([2H])([2H])[2H]
viability [1]: 79.5% | Potency [4]: 14.8 µM (active)

O=C(NO)c1cnc(NC2(c3cccc(F)c3)CCCCC2)nc1
Potency [1]: 9.34 µM (active) | Potency [4]: 10.5 µM (active)

O=S(=O)(c1cccc2cnccc12)N1CCCNCC1
viability [1]: 101% | Potency [2]: inactive | Potency [4]: inactive | Potency [3]: inactive

C=CC(=O)Nc1ccc(F)c(-c2ncnc3[nH]cc(C(=O)OCC)c23)c1
viability [1]: 83.4% | Potency [4]: inactive | Potency [3]: inactive

CC[C@H]1OC(=O)[C@H](C)[C@@H](O[C@H]2C[C@@](C)(OC)[C@@H](O)[C@H](C)O2)[C@H](C)[C@@H](O[C@@H]2O[C@H](C)C[C@H](N(C)C)[C@H]2O)[C@](C)(O)C[C@@H](C)CN(C)[C@H](C)[C@@H](O)[C@]1(C)O
Potency [1]: 0.468 µM (active) | Potency [5]: inactive | Potency [3]: inactive

CCc1ccc2nc(Nc3cc(Cc4ccccc4)nc(NC4CCC(O)CC4)n3)sc2c1 (stereo not given)
Potency [6]: 18.6 µM (active) | Potency [7]: 18.6 µM (active)

CN(C)Cc1cccc(N=C(c2ccccc2)c2c(O)[nH]c3cc(C(N)=O)ccc23)c1
viability [1]: 78% | Potency [5]: inactive

COc1ccc2c(c1)C(c1ccc(F)cc1)=C(CN1CCCC1)CO2
viability [1]: 95.4% | Potency [5]: inactive | Potency [4]: inactive | Potency [3]: inactive

CN(CCOc1ccc(-c2ccc3c(c2)OCO3)cc1C(C)(C)C)CC(=O)O
viability [1]: 105% | Potency [5]: inactive | Potency [3]: inactive

NS(=O)(=O)c1ccc(Cc2c(-c3cccc(-c4ccccc4)c3)nn(-c3nc(C(=O)O)cs3)c2CC2CC2)cc1
viability [1]: 106% | Potency [2]: inactive | Potency [4]: 7.42 µM (active)

CC(=O)O/N=C1/C(c2c(O)[nH]c3cc(Br)ccc23)=Nc2ccccc21
Potency [1]: 14.8 µM (active) | Potency [5]: inactive | Potency [4]: 18.6 µM (active)

CN[C@@H](C)C(=O)N[C@H](C(=O)N1CCC[C@H]1C(=O)Nc1sc(-c2ncco2)nc1-c1ccccc1)C1CCCCC1
viability [1]: 112% | Potency [5]: 1.18 µM (active) | Potency [3]: inactive

Cc1cc(Nc2ncnc3ccc(NC4=NC(C)(C)CO4)cc23)ccc1Oc1ccn2ncnc2c1
Potency [1]: 20.9 µM (active) | Potency [5]: inactive

CC(=O)C1CCC2C3CCC4=CC(=O)CCC4(C)C3CCC12C (stereo not given)
Potency [1]: 18.6 µM (active) | Potency [5]: inactive

CNC(=O)[C@H](Cc1c[nH]c2ccccc12)NC(=O)[C@@H](CC(=O)NO)CC(C)C
viability [1]: 112% | Potency [5]: inactive | Potency [3]: inactive

CN[C@@H](C)C(=O)N[C@@H]1C(=O)N(Cc2c(C)ccc3ccccc23)c2ccc(C#N)cc2N(C(C)=O)[C@H]1C
viability [1]: 102% | Potency [5]: inactive

Nc1ncn([C@H]2C[C@H](O)[C@@H](CO)O2)c(=O)n1
Potency [6]: 0.417 µM (active)

COC[C@@H](c1ccc(C(F)(F)F)cc1)N1CCN(C2(C)CCN(C(=O)c3c(C)ncnc3C)CC2)C[C@@H]1C
viability [1]: 111% | Potency [4]: inactive | Potency [3]: inactive

O=C1S/C(=C\c2ccc(OCc3cccc(B(O)O)c3)cc2)C(=O)N1Cc1ccc(F)cc1
viability [1]: 87.6% | Potency [5]: inactive | Potency [4]: 18.6 µM (active) | Potency [3]: inactive

CC/C(=C(/CC)c1ccc(O)cc1)c1ccc(O)cc1
Potency [1]: 20.9 µM (active) | Potency [5]: inactive

CC/C(=C(/c1ccc(/C=C/C(=O)O)cc1)c1ccc2[nH]ncc2c1)c1ccc(F)cc1Cl
viability [1]: 98.4% | Potency [5]: inactive | Potency [3]: inactive

CCOC(=O)[C@@]1(CCCCCCOc2ccc(Cl)cc2)CO1
viability [1]: 92% | Potency [5]: inactive | Potency [3]: inactive

COc1ccc2nc(S(=O)Cc3ncc(C)c(OC)c3C)[nH]c2c1 (stereo not given)
viability [1]: 95.9% | Potency [5]: inactive | Potency [4]: inactive

c1ccc(CNCc2ccc(CN3CCCNCCNCCCNCC3)cc2)nc1
viability [1]: 110% | Potency [5]: inactive | Potency [4]: inactive | Potency [3]: inactive

CCCCC[C@H](O)C=C[C@H]1[C@H](O)CC(=O)[C@H]1CC=CCCCC(=O)O
Potency [6]: 5.9 µM (active)

O=C(O)CCCCN(CCc1ccccc1OCc1ccc(CCc2ccccc2)cc1)Cc1ccc(C(=O)O)cc1
viability [1]: 108% | Potency [2]: 2.09 µM (active) | Potency [4]: inactive | Potency [3]: inactive

O=C1NC(=O)[C@@H](c2cn3c4c(cccc24)CCC3)[C@@H]1c1c[nH]c2ccccc12
Potency [1]: 1.32 µM (active) | Potency [2]: 0.934 µM (active) | Potency [4]: 0.934 µM (active) | Potency [3]: 934 nM (active)

OCCOc1ccc(/C(=C(/CCCl)c2ccccc2)c2ccccc2)cc1
Potency [1]: 16.6 µM (active) | Potency [5]: inactive

COC(=O)N(CC(=O)O)Cc1cccc(OCc2nc(-c3ccc(Cl)cc3)oc2C)c1
viability [1]: 89% | Potency [5]: inactive | Potency [4]: inactive | Potency [3]: inactive

O=c1cc(-c2cccc3c2Sc2ccccc2S3)oc(N2CCOCC2)c1
Potency [6]: 13.2 µM (active) | Potency [7]: 18.6 µM (active)

COc1cccc2c1C(=O)c1c(O)c3c(c(O)c1C2=O)C[C@@](O)(C(C)=O)C[C@@H]3O[C@H]1C[C@H](N)[C@H](O)[C@H](C)O1
Potency [1]: 0.59 µM (active) | Potency [4]: 0.186 µM (active)

CCc1ccc(N(CC(C)C)S(=O)(=O)c2ccc(OCC3CCOCC3)c(CO)c2)cc1
Potency [6]: 14.8 µM (active) | Potency [7]: 18.6 µM (active)

CO[C@H]1/C=C/O[C@@]2(C)Oc3c(C)c(O)c4c(O)c(c(/C=N/N5CCN(C)CC5)c(O)c4c3C2=O)NC(=O)/C(C)=C\C=C\[C@H](C)[C@H](O)[C@@H](C)[C@@H](O)[C@@H](C)[C@H](OC(C)=O)[C@@H]1C
viability [1]: 90.8% | Potency [5]: inactive | Potency [4]: inactive | Potency [3]: inactive

CN(C)CCN(C)C(=O)c1ccc(NC(=O)Nc2ccc(-c3nc(N4CCOCC4)c4ccn(CC(F)(F)F)c4n3)cc2)cc1
Potency [6]: 0.934 µM (active)

O=c1ncccn1[C@@H]1O[C@H](CO)[C@@H](O)[C@H]1O
viability [1]: 109% | Potency [2]: inactive | Potency [4]: inactive | Potency [3]: inactive

C[C@@H]1CC2C3C[C@H](F)C4=CC(=O)C=C[C@]4(C)[C@@]3(F)[C@@H](O)C[C@]2(C)[C@@]1(OC(=O)c1ccco1)C(=O)SCF (stereo not given in full)
Potency [6]: 20.9 µM (active) | Potency [7]: 20.9 µM (active)

CONC(=O)Nc1ccc(-c2sc3c(c2CN(C)Cc2ccccc2)c(=O)n(-c2ccccc2)c(=O)n3Cc2c(F)cccc2F)cc1
viability [1]: 104% | Potency [5]: inactive | Potency [4]: inactive

N#Cc1ccc(Cn2cncc2CN2CCN(c3cccc(Cl)c3)C(=O)C2)cc1
Potency [6]: 2.95 µM (active) | Potency [7]: 7.42 µM (active) | Potency [2]: 1.66 µM (active) | Potency [5]: 3.72 µM (active)
